The term viability denotes a read-out of living cells in per cent, often relative to untreated cells. As usually defined, the inhibition is the drop in the measured response relative to a control, in per cent.

In PubChem BioAssay one finds viability and inhibition data, which are given here for 40 compounds.

SMILES strings stand for the structures. The source made the active and inactive calls. Cut-off read from the data, not from the text of the source: active = inhibition above about 31%; inactive = the rest.

A short description of one experiment: MRP1 drug-resistance reversers in H69AR cells – cell-based, doxorubicin co-treatment, pilot screen (AID 601). To be noted: H69AR cells, CellTiter-Glo, 72 h; compound alone cytotoxicity; at 10 µM. (ATP-based viability assays read luminescence as a measure of living cells.)
Regarding `CCOC(=O)c1cccc(NC(=O)CSc2nc3ccccc3c(=O)n2CC)c1`, the viability was 71.1%.
For `Cc1cc(C)n(-c2nc3nonc3nc2-n2nc(C)cc2C)n1`, the viability is 105%.
For `COc1ccc(C)cc1S(=O)(=O)N(CC(=O)O)c1ccccc1`, the viability is 86.1%.
On to `COc1cc(OC)cc(C(=O)N2CCN(C(=O)c3ccc(OC)c(OC)c3)CC2)c1`, for which the viability stood at 92.4%.
Still for that read-out and setting: the value for `Cc1cccc(-c2nc(CN3CCCC(C(=O)NC4CCCC4)C3)c(C)o2)c1` (stereo not given) was 84.2%; that for `CCOc1ccccc1OCC(=O)Nc1nnc(COC)s1` was 91.8%; that for `CC(=O)OCC1OC(c2ccccc2)C(OC(C)=O)C(OC(C)=O)C1OC(C)=O` (stereo not given) was 98.8%.
Same read-out and setting: next, `COc1ccc(-c2nnc(SCC(=O)Nc3ccc(Cl)cc3)n2C)cc1`: 90.2%.
On to `Cc1sc2c(c1C)CN(C1CC(C)(C)NC(C)(C)C1)CN2C(=O)c1ccco1`, for which the viability is 83.7%.
Turning to `C=C(c1cccc2ccccc12)P(=O)(O)O`, the viability came to 92.9%.
In the case of `CS(=O)(=O)C1=C(O)C(=O)N(c2ccccc2)C1c1ccccc1` (stereo not given), the viability turned out to be 105%.
With `CCCN1CCN(CCCNC(=O)C2CCCN(c3nc4ccc(OCC)cc4s3)C2)CC1` (stereo not given), the viability was 87.3%.
On the same count and under the same terms, next, `CC(=O)Nc1ccc(Cl)cc1C(=O)O`: 106%.
Same read-out and setting: next, `Cc1nc2ccccc2c2c1C(=O)N(CCC1=CCCCC1)C2=O`: 88.4%.
`COc1ccc(-c2noc(-c3ccccc3C(=O)NCc3ccco3)n2)cc1`: the viability turned out to be 82.8%.
With `COc1cccc(OC)c1C(=O)Nc1ccc(CN2CCCCC2)cc1`, the viability was found to be 89.4%.
`CCOC(=O)C1=C(C)N=C2SCCC(=O)N2C1c1cc(Br)ccc1OC` (stereo not given): the viability turned out to be 92%.
Consider `Cc1ccc2cc3cc(C(=O)N4CC(C)CC(C)C4)oc3nc2c1` (stereo not given), for which the viability turned out to be 89.2%.
On to `COC(=O)C1=C(C)OC(N)=C(C#N)C1c1c(C)nn(-c2ccccc2)c1Cl` (stereo not given), for which the viability came out at 79.7%.
On the same count and under the same terms, next, `COCC(=O)N(Cc1cc2cc(OC)ccc2[nH]c1=O)c1ccccc1`: 90.4%.
On the same count and under the same terms, the value for `O=C(COc1ccccc1)N1CCN(C(=O)c2cccc(F)c2)CC1` was 101%.
Still for that read-out and setting: the value for `O=C(CCCCC(=O)NCc1cccs1)NCc1cccs1` was 97.8%.
`Cc1ccc(Cn2c(C(=O)NCCCN3CCOCC3)cc3sccc32)cc1`: the viability stood at 77.6%.
In the case of `CCC(=O)N1CCNC(=O)C1CC(=O)Nc1ccc(C)c(Cl)c1` (stereo not given), the viability came out at 95.8%.
On the same count and under the same terms, next, `O=C1CSC(c2cn(-c3ccccc3)nc2-c2ccccc2)N1Cc1ccco1` (stereo not given): 88.3%; `COc1ccc(-c2cc(C(=O)Nc3ccc(C)cc3)no2)cc1`: 99.1%; `CCn1nnc(NC(=O)c2cc3ccccc3o2)n1`: 101%.
With `O=C(NCC(=O)N(c1cnc2ccccc2c1)C(C(=O)NC1CCCC1)c1ccncc1)c1ccco1` (stereo not given), the viability stood at 90.1%.
Turning to `CCOC(=O)Nc1ccc(OC)cc1S(=O)(=O)N1CCCCC1`, the viability amounted to 99%.
The same measure, in the same setting: the value for `CCN(CC)CCN1C(=O)C(=O)/C(=C(/O)c2c(C)[nH]c(C(=O)OC)c2C)C1c1ccccc1OC` (stereo not given) was 68.3%; that for `Cc1cc(Nc2ccccc2)n(CCC#N)n1` was 102%; that for `Cc1cc(C)n(-c2nc3c(c(=O)n(Cc4ccc(Cl)c(Cl)c4)c(=O)n3C)n2C)n1` was 95.6%.
On the same count and under the same terms, next, `CCN(Cc1cc2cc(OC)ccc2[nH]c1=O)C(=O)Cc1ccc(OC)cc1`: 88.2%; `COc1cccc(CNC(=O)C2CCN(C(=O)N(C)C)CC2)c1`: 92.2%.
As to `CCSc1cc(C2C(C(=O)OC)=C(C)NC3=C2C(=O)CCC3)c(C)o1` (stereo not given), the viability is 84.5%.
Turning to `Cc1ccc2nc(NC(=O)C3CCCN(S(=O)(=O)c4cnc[nH]4)C3)sc2c1` (stereo not given), the viability amounted to 81.9%.
For the compound `C=CCn1c(SCc2ccc(C#N)cc2)nnc1-c1cccc(Cl)c1`, the viability is 80.2%.
In the case of `C=CCn1c(SCC(=O)Nc2ccccc2OC)nnc1-c1ccco1`, the viability came to 67.7%.
As to `COCCNC(=O)C(c1ccc(O)cc1)N(Cc1ccco1)C(=O)CCC(=O)Nc1nccs1` (stereo not given), the viability turned out to be 99.5%.
On the same count and under the same terms, next, `Cc1cc(C)c(OCC(=O)Nc2ccc3c(c2)OCO3)cc1C`: 84.5%.

Another experiment can be described thus: yeast transport mutant growth inhibition pilot in 384-well plates, post-Golgi transport modulator project (AID 636). To be noted: absorbance 615 nm, about 18 h, stronger effect = higher value.
Consider `CCOC(=O)c1cccc(NC(=O)CSc2nc3ccccc3c(=O)n2CC)c1`, for which the inhibition was -3.95% (inactive).
With `Cc1cc(C)n(-c2nc3nonc3nc2-n2nc(C)cc2C)n1`, the inhibition was -2.5% (inactive).
Consider `COc1ccc(C)cc1S(=O)(=O)N(CC(=O)O)c1ccccc1`, for which the inhibition is -2.84% (inactive).
`COc1cc(OC)cc(C(=O)N2CCN(C(=O)c3ccc(OC)c(OC)c3)CC2)c1`: the inhibition is -1.84% (inactive).
Same read-out and setting: next, `Cc1cccc(-c2nc(CN3CCCC(C(=O)NC4CCCC4)C3)c(C)o2)c1` (stereo not given): 1.73% (inactive).
In the case of `CCOc1ccccc1OCC(=O)Nc1nnc(COC)s1`, the inhibition was -2.8% (inactive).
With `CC(=O)OCC1OC(c2ccccc2)C(OC(C)=O)C(OC(C)=O)C1OC(C)=O` (stereo not given), the inhibition was -3.21% (inactive).
As to `COc1ccc(-c2nnc(SCC(=O)Nc3ccc(Cl)cc3)n2C)cc1`, the inhibition was -0.93% (inactive).
Turning to `Cc1sc2c(c1C)CN(C1CC(C)(C)NC(C)(C)C1)CN2C(=O)c1ccco1`, the inhibition is -7.33% (inactive).
Regarding `C=C(c1cccc2ccccc12)P(=O)(O)O`, the inhibition is -6.45% (inactive).
In the case of `CS(=O)(=O)C1=C(O)C(=O)N(c2ccccc2)C1c1ccccc1` (stereo not given), the inhibition is -4.73% (inactive).
As for `CCCN1CCN(CCCNC(=O)C2CCCN(c3nc4ccc(OCC)cc4s3)C2)CC1` (stereo not given), the inhibition is -5.39% (inactive).
On to `CC(=O)Nc1ccc(Cl)cc1C(=O)O`, for which the inhibition is -5.87% (inactive).
On the same count and under the same terms, next, `Cc1nc2ccccc2c2c1C(=O)N(CCC1=CCCCC1)C2=O`: -3.42% (inactive); `COc1ccc(-c2noc(-c3ccccc3C(=O)NCc3ccco3)n2)cc1`: -3.12% (inactive).
For `COc1cccc(OC)c1C(=O)Nc1ccc(CN2CCCCC2)cc1`, the inhibition is -0.66% (inactive).
Still for that read-out and setting: next, `CCOC(=O)C1=C(C)N=C2SCCC(=O)N2C1c1cc(Br)ccc1OC` (stereo not given): -7.67% (inactive); `Cc1ccc2cc3cc(C(=O)N4CC(C)CC(C)C4)oc3nc2c1` (stereo not given): -2.47% (inactive).
Turning to `COC(=O)C1=C(C)OC(N)=C(C#N)C1c1c(C)nn(-c2ccccc2)c1Cl` (stereo not given), the inhibition was -0.27% (inactive).
As to `COCC(=O)N(Cc1cc2cc(OC)ccc2[nH]c1=O)c1ccccc1`, the inhibition was -2.86% (inactive).
As for `O=C(COc1ccccc1)N1CCN(C(=O)c2cccc(F)c2)CC1`, the inhibition was -8.11% (inactive).
Consider `O=C(CCCCC(=O)NCc1cccs1)NCc1cccs1`, for which the inhibition is 1.2% (inactive).
As to `Cc1ccc(Cn2c(C(=O)NCCCN3CCOCC3)cc3sccc32)cc1`, the inhibition is -3.16% (inactive).
Take `CCC(=O)N1CCNC(=O)C1CC(=O)Nc1ccc(C)c(Cl)c1` (stereo not given): the inhibition was -2.8% (inactive).
Same read-out and setting: the value for `O=C1CSC(c2cn(-c3ccccc3)nc2-c2ccccc2)N1Cc1ccco1` (stereo not given) was 0.92% (inactive); that for `COc1ccc(-c2cc(C(=O)Nc3ccc(C)cc3)no2)cc1` was -3.11% (inactive); that for `CCn1nnc(NC(=O)c2cc3ccccc3o2)n1` was -4.19% (inactive).
As to `O=C(NCC(=O)N(c1cnc2ccccc2c1)C(C(=O)NC1CCCC1)c1ccncc1)c1ccco1` (stereo not given), the inhibition was 3.64% (inactive).
Still for that read-out and setting: next, `CCOC(=O)Nc1ccc(OC)cc1S(=O)(=O)N1CCCCC1`: -1.84% (inactive); `CCN(CC)CCN1C(=O)C(=O)/C(=C(/O)c2c(C)[nH]c(C(=O)OC)c2C)C1c1ccccc1OC` (stereo not given): -0.26% (inactive).
On to `Cc1cc(Nc2ccccc2)n(CCC#N)n1`, for which the inhibition is -5.73% (inactive).
Turning to `Cc1cc(C)n(-c2nc3c(c(=O)n(Cc4ccc(Cl)c(Cl)c4)c(=O)n3C)n2C)n1`, the inhibition is -1.69% (inactive).
Regarding `CCN(Cc1cc2cc(OC)ccc2[nH]c1=O)C(=O)Cc1ccc(OC)cc1`, the inhibition is -0.66% (inactive).
Turning to `COc1cccc(CNC(=O)C2CCN(C(=O)N(C)C)CC2)c1`, the inhibition is -0.64% (inactive).
Take `CCSc1cc(C2C(C(=O)OC)=C(C)NC3=C2C(=O)CCC3)c(C)o1` (stereo not given): the inhibition was -6.8% (inactive).
Still for that read-out and setting: next, `Cc1ccc2nc(NC(=O)C3CCCN(S(=O)(=O)c4cnc[nH]4)C3)sc2c1` (stereo not given): -2.67% (inactive); `C=CCn1c(SCc2ccc(C#N)cc2)nnc1-c1cccc(Cl)c1`: -2.21% (inactive); `C=CCn1c(SCC(=O)Nc2ccccc2OC)nnc1-c1ccco1`: -4.67% (inactive).
Take `COCCNC(=O)C(c1ccc(O)cc1)N(Cc1ccco1)C(=O)CCC(=O)Nc1nccs1` (stereo not given): the inhibition is -0.81% (inactive).
Still for that read-out and setting: the value for `Cc1cc(C)c(OCC(=O)Nc2ccc3c(c2)OCO3)cc1C` was -4% (inactive).
